More than one record can exist for a structure, and the calls need not agree. Calls of active or inactive are those of the source. Rule for the calls: active = hit-call score of the fitted dose curve at least 0.9, where 1 is the maximum; inactive = score below 0.9.
Columns and labels:
Conditions in all cases: mRNA level, 48 h; actives raise or lower the signal
[1] = read-out: Signal transducer and activator of transcription 3 (Homo sapiens) (UniProt P40763); experiment: LTEA_HepaRG_STAT3: Life Technologies and Expression Analysis (LTEA) Assay for Signal transducer and activator of transcription (STAT3) using HepaRG (AID 2283529)
In short: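 Differentiated HepaRG cells, serum-free induction medium, dosed 48 h in duplicate, 8 half-log concentrations from 100 uM in 0.5% DMSO. STAT3 mRNA by qRT-PCR, normalised to ACTB, GAPDH, POLR2A; bidirectional fit versus DMSO.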

[2] = read-out: solute carrier (SLCO1B1), SLCO1B1 (gene 10599); experiment: LTEA_HepaRG_SLCO1B1: Life Technologies and Expression Analysis (LTEA) Assay for solute carrier (SLCO1B1) using HepaRG (AID 2283530)
In short: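 HepaRG, serum-free induction medium, 48 h dosing, 8-pt half-log from 100 uM, 0.5% DMSO vehicle, duplicates. Readout: SLCO1B1 mRNA, qRT-PCR, ACTB/GAPDH/POLR2A normalization; up or down fit vs DMSO.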

[3] = read-out: sulfotransferase 2A1 (SULT2A1), SULT2A1 (gene 6822); experiment: LTEA_HepaRG_SULT2A1: Life Technologies and Expression Analysis (LTEA) Assay for sulfotransferase 2A1 (SULT2A1) using HepaRG (AID 2283531)
In short: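 Transcript levels of SULT2A1, quantified by qRT-PCR and normalized to three housekeeping genes, serve as the readout. Human HepaRG cultures receive test chemicals for 48 h at up to 100 uM in half-log steps, with 0.5% DMSO vehicle.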

[4] = read-out: Transforming Growth Factor (TGFA), TGFA (gene 7039); experiment: LTEA_HepaRG_TGFA: Life Technologies and Expression Analysis (LTEA) Assay for Transforming Growth Factor (TGFA) using HepaRG (AID 2283532)
In short: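 Differentiated HepaRG cells exposed 48 hours in serum-free induction medium, 0.5% DMSO vehicle, 8-point half-log series from 100 uM, in duplicate. TGFA mRNA by TaqMan qRT-PCR, normalised to ACTB, GAPDH, POLR2A; bidirectional fit versus DMSO.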

[5] = read-out: Transforming Growth Factor (TGFB1), TGFB1 (gene 7040); experiment: LTEA_HepaRG_TGFB1: Life Technologies and Expression Analysis (LTEA) Assay for Transforming Growth Factor (TGFB1) Transporter using HepaRG (AID 2283533)
In short: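 HepaRG, 48 h post-plating, switched to serum-free induction medium; chemicals 100 uM top, half-log, 8 pts, 0.5% DMSO, dup; 48 h exposure; RNA → Fluidigm TaqMan qRT-PCR; norm ACTB/GAPDH/POLR2A; bidirectional fit vs DMSO.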

[6] = read-out: TIMP1, TIMP1 (gene 7076); experiment: LTEA_HepaRG_TIMP1: Life Technologies and Expression Analysis (LTEA) Assay for TIMP1 using HepaRG (AID 2283534)
In short: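 Readout is TIMP1 mRNA level measured by qRT-PCR and normalized to three housekeeping genes. Human HepaRG cells were treated for 48 h in duplicate at eight concentrations up to 100 uM (0.5% DMSO); gain or loss fitted against DMSO.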

[7] = read-out: Tumor necrosis factor receptor 1 (TNFRSF1A), TNFRSF1A (gene 7132); experiment: LTEA_HepaRG_TNFRSF1A: Life Technologies and Expression Analysis (LTEA) Assay for Tumor necrosis factor receptor 1 (TNFRSF1A) using HepaRG (AID 2283535)
In short: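 Read-out is TNFRSF1A transcript level by TaqMan qRT-PCR, normalized to three housekeeping genes, scored as gain or loss of signal versus 0.5% DMSO. Human HepaRG cells received test chemicals for 48 h at up to 100 uM (half-log series).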

[8] = read-out: Thyroid Hormone Responsive (THRSP), THRSP (gene 7069); experiment: LTEA_HepaRG_THRSP: Life Technologies and Expression Analysis (LTEA) Assay for Thyroid Hormone Responsive (THRSP) using HepaRG (AID 2283536)
In short: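 Differentiated HepaRG cells treated 48 h in serum-free induction medium with 8 half-log concentrations up to 100 uM (0.5% DMSO), duplicates. THRSP mRNA by TaqMan qRT-PCR normalised to ACTB, GAPDH, POLR2A; bidirectional fit versus DMSO.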

[9] = read-out: Cellular tumor antigen p53 (Homo sapiens) (UniProt P04637); experiment: LTEA_HepaRG_TP53: Life Technologies and Expression Analysis (LTEA) Assay for Tumor Protein P53 (TP53) using HepaRG (AID 2283537)
In short: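 Gain or loss of TP53 mRNA signal is scored relative to 0.5% DMSO after 48 h chemical treatment of HepaRG liver cells, tested in duplicate at eight half-log concentrations up to 100 uM.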

[10] = read-out: UDP glucuronosyltransferase (UGT1A6), UGT1A6 (gene 54578); experiment: LTEA_HepaRG_UGT1A6: Life Technologies and Expression Analysis (LTEA) Assay for UDP glucuronosyltransferase (UGT1A6) using HepaRG (AID 2283539)
In short: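 HepaRG, 48 h post-plating switch to serum-free induction medium; chemical 48 h, 100 uM top, half-log x8, duplicate, 0.5% DMSO. Phenobarbital 1mM induction control. UGT1A6 mRNA by TaqMan qRT-PCR; gain/loss fit vs DMSO.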

Measured: AC50

Sequence of Cellular tumor antigen p53 (Homo sapiens) (P04637 whole entry, looked up): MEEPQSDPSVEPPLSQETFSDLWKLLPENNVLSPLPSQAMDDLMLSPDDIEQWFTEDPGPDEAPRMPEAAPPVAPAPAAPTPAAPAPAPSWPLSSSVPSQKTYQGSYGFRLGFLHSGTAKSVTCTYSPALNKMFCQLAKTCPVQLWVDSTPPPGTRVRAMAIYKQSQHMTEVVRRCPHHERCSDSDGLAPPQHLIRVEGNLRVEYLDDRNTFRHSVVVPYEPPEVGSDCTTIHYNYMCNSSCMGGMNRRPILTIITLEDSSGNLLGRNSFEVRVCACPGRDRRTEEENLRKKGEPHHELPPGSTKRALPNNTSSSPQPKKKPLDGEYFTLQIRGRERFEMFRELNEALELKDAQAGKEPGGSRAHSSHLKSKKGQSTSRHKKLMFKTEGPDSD
Sequence of Signal transducer and activator of transcription 3 (Homo sapiens) (P40763 whole entry, looked up): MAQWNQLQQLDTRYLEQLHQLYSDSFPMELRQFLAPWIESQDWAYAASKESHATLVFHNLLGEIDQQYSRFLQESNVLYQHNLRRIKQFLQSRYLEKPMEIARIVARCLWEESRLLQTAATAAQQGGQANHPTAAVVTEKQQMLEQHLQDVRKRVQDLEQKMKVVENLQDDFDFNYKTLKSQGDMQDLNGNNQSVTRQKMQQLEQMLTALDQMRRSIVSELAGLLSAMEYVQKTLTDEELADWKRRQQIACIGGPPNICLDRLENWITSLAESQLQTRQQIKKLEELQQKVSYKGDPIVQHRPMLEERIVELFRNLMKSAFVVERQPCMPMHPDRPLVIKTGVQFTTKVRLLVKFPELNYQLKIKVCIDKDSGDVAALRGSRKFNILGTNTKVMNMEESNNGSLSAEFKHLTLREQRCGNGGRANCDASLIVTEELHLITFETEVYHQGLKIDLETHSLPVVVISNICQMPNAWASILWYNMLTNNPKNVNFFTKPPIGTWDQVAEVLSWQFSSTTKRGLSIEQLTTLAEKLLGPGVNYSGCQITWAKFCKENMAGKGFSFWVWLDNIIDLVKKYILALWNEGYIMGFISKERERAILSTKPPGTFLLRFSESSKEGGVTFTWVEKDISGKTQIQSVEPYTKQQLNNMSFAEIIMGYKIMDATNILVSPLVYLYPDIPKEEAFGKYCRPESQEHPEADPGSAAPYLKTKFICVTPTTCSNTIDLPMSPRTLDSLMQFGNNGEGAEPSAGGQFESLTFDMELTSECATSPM

ClC1(Cl)C2(Cl)C3(Cl)C4(Cl)C(Cl)(Cl)C5(Cl)C3(Cl)C1(Cl)C5(Cl)C24Cl (stereo not given)
inactive: [1] | [2] | [3] | [4] | [5] | [6] | [7] | [8] | [9] | [10]

O=C1C2(Cl)C3(Cl)C4(Cl)C(Cl)(Cl)C5(Cl)C3(Cl)C1(Cl)C5(Cl)C24Cl (stereo not given)
active: [1] 93.1 µM | [2] 93.5 µM | [3] 93.5 µM | [5] 92.5 µM | [6] 93.4 µM | [8] 9.2 µM | [9] 22.6 µM | [10] 94.7 µM
inactive: [4] | [7]

CCN1CCC2(CC1)COc1cc3c(cc12)N(C(=O)c1ccc(-c2ccc(-c4nnc(C)o4)cc2C)cc1)CC3
inactive: [2] | [6]
active: [1] 13.7 µM | [3] 75.3 µM | [4] 83.8 µM | [5] 29 µM | [7] 21.6 µM | [8] 46.8 µM | [9] 46.8 µM | [10] 15.4 µM

CN(C)N=O
inactive: [1] | [2] | [3] | [4] | [5] | [6] | [7] | [8] | [9] | [10]

CCC(C)(C)c1ccc(O)c(C(C)(C)CC)c1
inactive: [1] | [2] | [3] | [4] | [5] | [6] | [7] | [8] | [9] | [10]

O=C(O)C(Cl)(Cl)Cl
active: [10] 9.92 µM
inactive: [1] | [2] | [3] | [4] | [5] | [6] | [7] | [8] | [9] | [10]

O=[N+]([O-])c1ccc(O)c([N+](=O)[O-])c1
inactive: [4] | [5]
active: [1] 12.8 µM | [2] 20.4 µM | [3] 17.7 µM | [6] 12.6 µM | [7] 4.42 µM | [8] 9.32 µM | [9] 13.2 µM | [10] 20.2 µM

C=CC(=O)OCCCCCC(C)C
inactive: [1] | [2] | [3] | [4] | [5] | [6] | [7] | [8] | [9] | [10]

CCCCCCCCc1ccc(O)cc1
active: [9] 0.418 µM
inactive: [1] | [2] | [3] | [4] | [5] | [6] | [7] | [8] | [10]

CCOP(=S)(OCC)SCSP(=S)(OCC)OCC
inactive: [1] | [2] | [3] | [4] | [5] | [6] | [10]
active: [7] 0.214 µM | [8] 50 µM | [9] 0.217 µM

O=C(O)C(F)(F)C(F)(F)C(F)(F)C(F)(F)C(F)(F)C(F)(F)F
inactive: [1] | [2] | [3] | [4] | [5] | [6] | [7] | [8] | [9] | [10]

Cn1sc(Cl)cc1=O
inactive: [1] | [2] | [3] | [4] | [5] | [6] | [7] | [8] | [9] | [10]

O=C(Nc1ccc2[nH]ccc2c1)c1cc2cc(F)ccc2n1Cc1cccc(F)c1
inactive: [1] | [5] | [7]
active: [2] 36.1 µM | [3] 31.8 µM | [4] 29.3 µM | [6] 81.9 µM | [8] 28.3 µM | [9] 12.4 µM | [10] 30.2 µM

O=c1[nH]c(=O)[nH]c(=O)[nH]1
inactive: [1] | [2] | [3] | [4] | [5] | [6] | [7] | [8] | [9] | [10]

NC(=O)O
inactive: [1] | [2] | [3] | [4] | [5] | [6] | [7] | [8] | [9] | [10]

CC(C)(c1ccccc1)c1ccc(O)c(C(C)(C)c2ccccc2)c1
inactive: [1] | [4] | [5] | [6] | [7] | [9] | [10]
active: [2] 74.4 µM | [3] 86.3 µM | [8] 12.7 µM

CCOP(=S)(OCC)Oc1nc(Cl)c(Cl)cc1Cl
inactive: [1] | [2] | [3] | [4] | [5] | [6] | [7] | [8] | [9] | [10]

O=C(O)C(F)(F)C(F)(F)C(F)(F)C(F)(F)C(F)(F)C(F)(F)C(F)(F)C(F)(F)C(F)(F)C(F)(F)F
inactive: [1] | [2] | [4] | [5] | [6] | [7] | [8] | [9]
active: [3] 47.8 µM

Oc1cccc2cccnc12
inactive: [1] | [2] | [3] | [4] | [5] | [6] | [7] | [8] | [9] | [10]

CC12CC1(C)C(=O)N(c1cc(Cl)cc(Cl)c1)C2=O (stereo not given)
inactive: [1] | [2] | [4] | [5] | [6] | [7] | [8] | [9] | [10]

CC(=O)[O][Hg][c]1ccccc1
inactive: [2]
active: [1] 17 µM | [3] 17.6 µM | [4] 23 µM | [5] 23 µM | [6] 83.7 µM | [7] 27.6 µM | [8] 2.11 µM | [9] 0.193 µM | [10] 18.4 µM

CCC(=O)C(CC(C)N(C)C)(c1ccccc1)c1ccccc1 (stereo not given)
active: [8] 17.8 µM
inactive: [1] | [2] | [3] | [4] | [5] | [6] | [7] | [9] | [10]

C[C@]12CCC(=O)C[C@@H]1CC[C@@H]1[C@@H]2CC[C@]2(C)[C@@H](O)CC[C@@H]12
inactive: [1] | [2] | [3] | [4] | [5] | [6] | [7] | [8] | [9] | [10]

CC(C)(C)CC(C)(C)c1ccc(O)cc1
inactive: [1] | [2] | [3] | [4] | [5] | [6] | [7] | [8] | [9] | [10]

COc1cc(-c2ccc(N)c(OC)c2)ccc1N
inactive: [1] | [2] | [3] | [4] | [5] | [6] | [7] | [8] | [9] | [10]
active: [8] 42.9 µM

CC(C)(C)c1cc(O)ccc1O
inactive: [1] | [2] | [3] | [4] | [5] | [6] | [7] | [8] | [9] | [10]

CC(C)(OO)c1ccccc1
inactive: [1] | [2] | [3] | [4] | [5] | [6] | [7] | [8] | [9] | [10]

ClCC(Cl)CCl
inactive: [1] | [2] | [3] | [4] | [5] | [6] | [7] | [8] | [9] | [10]

C=C(C)C(=O)[O][Sn]([CH2]CCC)([CH2]CCC)[CH2]CCC
active: [2] 2.57 µM | [3] 76.9 µM | [4] 2.42 µM | [5] 2.44 µM | [8] 0.381 µM | [10] 2.63 µM
inactive: [1] | [6] | [7] | [9]

C[C@@H]1C[C@@H]([C@H](O)CC2CC(=O)NC(=O)C2)C(=O)[C@@H](C)C1
active: [1] 15.6 µM | [2] 16.4 µM | [3] 48.9 µM | [4] 31.1 µM | [6] 50 µM | [7] 80.6 µM | [8] 7.51 µM | [9] 12 µM | [10] 39.6 µM
inactive: [5]

Cc1ccccc1N
inactive: [1] | [2] | [3] | [4] | [5] | [6] | [7] | [8] | [9] | [10]
